Results filed as inconclusive are left out. Some compounds were tested as several samples or in several runs, with calls that do not always agree. Active and inactive are the calls of the source. Unless noted, the call rests on the fitted dose curve; in most records, active means well fitted curve in the direction sought with a large enough effect in the repeat runs; inconclusive means weak or mixed curves; inactive means no such curve, though single readings can be large; an effect the other way counts as inactive or inconclusive.

Experiment [1] in a line: qHTS assay to identify small molecule antagonists of the vitamin D receptor (VDR) signaling pathway - cell viability counter screen (AID 743225). Further: nearly all actives have a fitted effect of over 50% in size. The method in brief:
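Compounds were pinned onto VDR-bla HEK 293T cells together with 1-alpha,25-dihydroxyvitamin D3 at 3 nM final. After 16 h at 37C and 5% CO2 plus the reporter readout, cell viability was measured by CellTiter-Glo luminescence (30 min, room temperature).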

A short description of experiment [2]: qHTS assay to identify small molecule agonists of the NFkB signaling pathway (AID 1159509; active means well fitted curve in the direction sought with a large enough effect in the signal ratio in the repeat runs, not every such curve was filed as active; the % refers to the signal ratio; further: series mostly up to about 61 µM). A digest of the protocol:
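NFkB-bla ME-180 cells with a beta-lactamase reporter under an NF-kB response element were plated overnight, treated with compounds in DMSO for 5 hr at 37 C, then loaded with FRET substrate for 1.5 hr at room temperature.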

Experiment [3] in a line: qHTS assay to identify small molecule agonists of the NFkB signaling pathway - cell viability counter screen (AID 1159515; calls by dose curve; further: series mostly up to about 61 µM; nearly all actives have a fitted effect of over 55% in size). The method in brief: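 NFkB-bla ME-180 cells, 2,000/well, plated overnight at 37 C; compound added for 5 hr at 37 C. Viability read in the same wells as the bla reporter, by CellTiter-Glo luminescence after 30 min at room temperature.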
Experiment [4] is described as follows: qHTS assay to identify small molecule agonists of the endoplasmic reticulum stress response signaling pathway (AID 1159516; active means well fitted activation curve with a large enough effect in the signal ratio in the repeat runs, not every such curve was filed as active; the % refers to the signal ratio). The method in brief:
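CellSensor ESRE-bla HeLa cells, 1,500 per well, plated overnight, then exposed to compounds for 5 hr at 37 C. Beta-lactamase reporter read with LiveBLAzer B/G FRET substrate after 2 hr at room temperature, 405 nm excitation, 460 and 530 nm emission.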

Experiment [5] in a line: qHTS assay to identify small molecule agonists of the endoplasmic reticulum stress response signaling pathway - cell viability counter screen (AID 1159517; calls by dose curve; further: nearly all actives have a fitted effect of over 50% in size; further: potency means the concentration at half of the fitted maximal effect). The method in brief:
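Cells, HeLa ESRE-bla; density, 1,500/well; dosing, 5 hr at 37 C, 5% CO2; readout, CellTiter-Glo luminescence after 30 min RT.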

Experiment [6] deals with Nuclear receptor ROR-gamma (Homo sapiens) (UniProt P51449). As to the kind of experiment: qHTS assay to identify small molecule antagonists of the retinoid-related orphan receptor gamma (ROR-gamma) signaling pathway (AID 1159521;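 further: CHO cells with doxycycline inducible ROR-gamma driving an RORE luciferase reporter; top concentration of the series differs between compounds; nearly all actives have a fitted effect of over 50% in size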). The method in brief:
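Test compounds were applied to Tet-on RORγ CHO cells 2 h ahead of doxycycline hyclate (1 uM final). Luciferase reporter activity was quantified by luminescence after 16 h at 37 C and 5% CO2.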
A general note: In qHTS, concentration-response curves come from the screen itself.

Experiment [7] can be described thus: qHTS assay to identify small molecule agonists of the AP-1 signaling pathway - cell viability counter screen (AID 1159525; calls by dose curve; further: nearly all actives have a fitted effect of over 55% in size). The method in brief: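 Luminescent ATP readout (Cell Titer Glo, 30 min RT), normalised to DMSO and tetra n-octyl ammonium bromide controls. Cells were ME-180 AP-1-bla in 0.5% dialyzed FBS Opti-MEM, with a 5 h, 37 °C compound exposure.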

A short description of experiment [8]: qHTS assay to identify small molecule agonists of the AP-1 signaling pathway (AID 1159526; calls by dose curve).
A short description of experiment [9]: qHTS assay to identify small molecule agonists of the vitamin D receptor (VDR) signaling pathway - cell viability counter screen (AID 743224). Further: nearly all actives have a fitted effect of over 50% in size. Further: potency means the concentration at half of the fitted maximal effect. The method in brief: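 VDR-bla cells, 4 h after plating, exposed to compounds for 16 h at 37C; viability then read in the same wells as CellTiter-Glo luminescence after 30 min at room temperature, following the bla FRET read.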

A short description of experiment [10]: qHTS assay to identify small molecule antagonists of the retinoid-related orphan receptor gamma (ROR-gamma) signaling pathway - cell viability counter screen (AID 1159520). Further: nearly all actives have a fitted effect of over 50% in size. The method in brief:
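Cytotoxicity was read from cellular ATP (CellTiter-Glo luminescence) after 16 hr at 37 C with 1 uM doxycycline induction. The inducer was added 2 hr after compound transfer to Tet-on ROR gamma CHO cells.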

On to `CCCCS(=O)(=O)Cl`, for which the Potency result in experiment [1], in experiment [5], in experiment [6] and in experiment [7] was “inactive” throughout. The molecule was classed as inactive in experiment [2], in [3], in [4] and in experiment [8].
As for `CC(=O)CN(CC(C)=O)N=O`, the Potency entry in [9], in experiment [1], in experiment [10], in [6] and in [7] was “inactive” in each case. Moreover, the result in experiment [2], in experiment [3], in [4] and in experiment [8] was inactive.
For `CCN(CC)C1CCCCC1`, the Potency result in experiment [9], in experiment [1], in experiment [10], in experiment [6] and in experiment [7] was “inactive” in each case. Moreover, the outcome in experiment [2], in experiment [3], in [4] and in experiment [8] was inactive.
Take `ClCOCCl`: the Potency entry in [9], in [1], in experiment [10], in experiment [6] and in experiment [7] was “inactive” each time. Besides, the call in experiment [2], in [3], in experiment [4] and in experiment [8] was inactive.
Turning to `C=C(C)[C@H]1CN[C@H](C(=O)O)[C@H]1CC(=O)O`, the Potency entry in [9], in experiment [1], in experiment [5], in experiment [10], in experiment [6] and in experiment [7] was “inactive” each time. In addition, the molecule was called inactive in experiment [2], in [4] and in experiment [8].
For the molecule `CON(C)C(=O)Nc1ccc(Br)cc1`, the Potency entry in experiment [1], in [10], in [6] and in experiment [7] was “inactive” each time. Besides, the molecule was classed as inactive in experiment [2], in [3], in [4] and in experiment [8].
Take `CCN1CCCC1CNC(=O)C(O)(c1ccccc1)c1ccccc1` (stereo not drawn): the Potency result in experiment [9], in experiment [1], in [6] and in [7] was “inactive” throughout. The molecule was called inactive in [2], in experiment [3], in experiment [4] and in [8].
`COc1cccc(C=O)c1`: the Potency result in experiment [9], in experiment [1], in [10], in experiment [6] and in experiment [7] was “inactive” each time. Moreover, the result in experiment [2], in experiment [3], in experiment [4] and in experiment [8] was inactive.
For the molecule `CC(C)(C)C(=O)C(Cl)Cl`, the Potency result in experiment [9], in experiment [5], in experiment [10], in [6] and in [7] was “inactive” throughout. Moreover, the outcome in experiment [2], in [4] and in experiment [8] was inactive.
In the case of `O=C(Cl)OCc1ccccc1`, the Potency result in experiment [9], in experiment [1], in experiment [10], in experiment [6] and in [7] was “inactive” in each case. In addition, the molecule was classed as inactive in experiment [2], in experiment [3], in experiment [4] and in experiment [8].
In the case of `CCCCCCCCSC(=O)Oc1cc(Cl)nnc1-c1ccccc1`, the Potency entry in experiment [9], in experiment [1], in experiment [6] and in experiment [7] was “inactive” each time. In addition, the call in experiment [2], in [3], in experiment [4] and in experiment [8] was inactive.
For the molecule `C[C@H](N)C(=O)c1ccccc1`, the Potency result in [9], in experiment [1], in experiment [10], in [6] and in experiment [7] was “inactive” throughout. In addition, the outcome in experiment [2], in experiment [3], in experiment [4] and in [8] was inactive.
As for `C#CCOC(=O)/C=C(C)/C=C/CC(C)CCCC(C)C` (stereo not drawn), the Potency entry in experiment [1], in experiment [10], in [6] and in experiment [7] was “inactive” each time. For the same molecule, the molecule was classed as inactive in experiment [2], in [3], in experiment [4] and in experiment [8].
On to `C(COCC1CO1)OCC1CO1` (stereo not drawn), for which the Potency entry in experiment [1], in experiment [10], in experiment [6] and in experiment [7] was “inactive” in each case. In addition, the call in experiment [2], in experiment [3], in [4] and in experiment [8] was inactive.
For the molecule `ClCCN1CCCC1`, the Potency entry in [9], in [1], in [6] and in experiment [7] was “inactive” each time. The result in experiment [2], in experiment [3], in experiment [4] and in experiment [8] was inactive.
Consider `COc1cccc([C@@]2(O)CCCC[C@@H]2CN(C)C)c1`, for which the Potency entry in experiment [9], in experiment [1], in experiment [6] and in [7] was “inactive” each time. The molecule was classed as inactive in [2], in experiment [3], in [4] and in experiment [8].
For the molecule `CN(C)CCN(C)C`, the Potency result in [9], in experiment [10], in experiment [6] and in experiment [7] was “inactive” in each case. Further, the molecule was classed as inactive in experiment [2], in experiment [3], in experiment [4] and in experiment [8].
On to `ClC1=C(Cl)C2(Cl)C(CBr)CC1(Cl)C2(Cl)Cl` (stereo not drawn), for which the Potency in experiment [9] was 34.7 µM (active) and inactive; in experiment [5], 54.9 µM (active) and inactive. The Potency result in experiment [1], in experiment [6] and in experiment [7] was “inactive” in each case. In addition, the molecule was classed as inactive in experiment [2], in experiment [3] and in [4].
With `C=C1C[C@@H]2[C@H](CC[C@]3(C)C(=O)CC[C@@H]23)[C@@]2(C)C=CC(=O)C=C12`, the Potency entry in experiment [9], in [1], in experiment [6] and in [7] was “inactive” throughout. The molecule was called inactive in experiment [2], in experiment [3], in experiment [4] and in [8].
On to `C[N+]1(C)CCCCC1`, for which the Potency result in [9], in experiment [6] and in [7] was “inactive” each time. The call in experiment [2], in experiment [3], in experiment [4] and in experiment [8] was inactive.
On to `CCCC[N+](=O)[O-]`, for which the Potency result in experiment [9], in experiment [1], in experiment [5], in experiment [10], in experiment [6] and in experiment [7] was “inactive” throughout. For the same molecule, the call in experiment [2], in [4] and in [8] was inactive.
On to `CCSC(=O)Cl`, for which the Potency entry in experiment [1], in experiment [5], in experiment [10], in experiment [6] and in experiment [7] was “inactive” in each case. Further, the call in experiment [2], in experiment [4] and in [8] was inactive.

The values above are taken from PubChem BioAssay (Tox21).
